SMILES strings stand for the structures. The campaign covered roughly 360,000 compounds. About 5,000 (1.4%) were called active. Many of the other results were omitted from the sample, so actives are more common in it than they were. A number with no mark means an inactive call.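 Rule for the calls: active = inhibition of 50% or more, scaled per plate between neutral and stimulator controls; inactive = the rest.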

Broadly, the inhibition is the drop in the measured response relative to a control, in per cent.

A short description of this assay: blockers of Ca2+-induced mitochondrial swelling – biochemical, isolated mouse mitochondria, absorbance, primary screen (AID 602449).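 Note: 0% = DMSO wells given calcium and 100% = 1 mM EGTA wells.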 Conditions: 30 min, at 10 µM, hits give high values.
As to `COCCCNC(=O)CN1C(=O)CSc2ccc(S(=O)(=O)N3CCOCC3)cc21`, the inhibition is 2.1%.
Turning to `Cc1ccc(NC(=O)OCCNC(=O)c2ccncc2)cc1`, the inhibition was -2.2%.
Consider `C/C(=N/NC(=O)c1cc(Cl)ccc1O)C12CC3CC(CC(C3)C1)C2`, for which the inhibition was 9.3%.
On to `Cc1nnc(SC(C(=O)c2ccccc2)c2ccccc2)[nH]c1=O` (stereo not given), for which the inhibition was 1.4%.
As for `Cc1cc(N2CCCC2)ccc1NC(=O)COc1ccc(Cl)cc1`, the inhibition is -0.2%.
Under `Cc1oc2c(F)c(F)c(F)c(F)c2c1S(=O)(=O)Nc1cccc(C(F)(F)F)c1` stands 83.3% (active).
To `Cc1cc([N+](=O)[O-])ccc1NCc1cccc([N+](=O)[O-])c1` belongs 6.8%.
Under `CCOC(=O)c1c(NC(=O)COC(=O)c2ccc(S(=O)(=O)C(F)F)cc2)sc(C(=O)N(C)C)c1C` stands -0.1%; under `CCCNC(=O)c1ccccc1NC(=O)CSCc1ccc(OC)cc1`, 0%.
Take `CCC(C)[C@H]1COCCS(=O)(=O)N1Cc1ccc(C)cc1` (stereo not given in full): the inhibition was -0.2%.
Regarding `CS(=O)(=O)N(CC(=O)Nc1ccc(Cl)c(Cl)c1)C1CCCCC1`, the inhibition is 61.3% (active).
Under `COC(=O)c1scc(C)c1NC(=O)CSc1ccc(Cl)cc1` stands 3.3%; under `Cc1ccc(Sc2ccc(NC(=O)c3ccc(F)cc3)cc2C#N)cc1`, 72.3% (active); under `CCc1nnc(NS(=O)(=O)c2ccc(NC(=O)c3cccc(OC(F)(F)C(F)F)c3)cc2)s1`, 2.9%.
As for `N#Cc1cccc(Nc2c3c(nc4ccccc24)CCCC3)c1`, the inhibition is 6.5%.
Under `O=C(NCc1ccncc1)C1CCCN(S(=O)(=O)c2ccc(Br)cc2)C1` (stereo not given) stands -0.9%; under `C/C(CC(=O)Nc1cccc(C(F)(F)F)c1)=N\NC(=O)C(=O)NCC(C)C`, -0.9%.
To `COc1ccc(C2c3[nH]c4ccccc4c3CCN2CCCn2cccn2)cc1C` (stereo not given) belongs -1.1%; to `CN(C)C(=O)N=NC(=O)N(C)C`, 4.3%.
Under `CC(NC(=O)CN1CCN(Cc2ccc(Cl)cc2)C1=O)c1ccc2c(c1)OCCO2` (stereo not given) stands -2.1%.
Take `COc1ccc(OCCNS(=O)(=O)Cc2ccccc2)cc1`: the inhibition is 0.9%.
Under `O=C1CCCN1CCCNC(=S)Nc1ccc(F)c(Cl)c1` stands 96.1% (active); under `O=C(Nc1nnc(CCN2CCCCC2)s1)c1cccc(Cl)c1`, -0.1%.
Under `COc1ccc(C(=O)NC2(C(F)(F)F)NC(=O)N(CCCc3ccccc3)C2=O)c(OC)c1OC` (stereo not given) stands 11.9%.
Under `CCCCN1C(=O)C(=O)N(CC(=O)Nc2cccc(C(C)=O)c2)C1=O` stands 0.4%.

Source of the values: PubChem BioAssay AID602449 (Sanford-Burnham Center for Chemical Genomics, 2012).
